In publication PMC7819943, “Rice protein-binding microarrays: a tool to detect cis-acting elements near promoter regions in rice”:
Whole data set: some 35,000 sequences, median “fluorescence intensity (a.u.)” near 10,000, cut for the highest 2% near 52,000. The entries come from a sample that favours the highest values as a whole.

target: T1, OsWOX13 (Oryza sativa, UniProt Q5QMM3 1-267); assay: protein-binding microarray (RPBM); PBS, 2% BSA, 51.3 ng/ul salmon testes DNA, 50 uM zinc acetate, 200 nM TF, 25 C, 1 h; high values mean tight binding; details: protein: recombinant; tags: N-terminal polyhistidine and DsRed monomer fusion (pET32a); label: CyDye5-dUTP incorporated in the synthesized complementary strand; 3' TTTTT single-stranded linker to array surface; dsDNA, one strand shown
T1 sequence: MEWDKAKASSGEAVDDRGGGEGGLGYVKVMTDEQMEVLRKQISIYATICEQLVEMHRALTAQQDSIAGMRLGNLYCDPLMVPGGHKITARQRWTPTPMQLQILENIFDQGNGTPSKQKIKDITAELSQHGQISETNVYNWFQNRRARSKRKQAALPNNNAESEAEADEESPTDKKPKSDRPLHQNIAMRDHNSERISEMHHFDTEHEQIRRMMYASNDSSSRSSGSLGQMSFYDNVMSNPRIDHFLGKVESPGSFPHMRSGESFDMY
In short: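 In PBS with 2% BSA, salmon testes DNA and 50 µM zinc acetate, 200 nM protein was incubated on a custom Agilent array at 25 °C for 1 h and then washed off. The array had been made double-stranded by primer extension with Cy5-dUTP and blocked with 2% BSA. The proteins were transcription factors fused N-terminally to polyhistidine and DsRed, expressed in E. coli BL21-CodonPlus and purified on Ni–NTA. The binding signal is per-feature fluorescence intensity (arbitrary units) from an Axon 4000B scanner.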

Compared with “ACATATGTGATTAGTATCAGTTCATCAGTAGTCTTCCAATCGGAGTCACCTAGTGCAG”, “CTGACAGGTATTATTGCTTGATATATTTTACTCACTTTACCGGAGTCACCTAGTGCAG” is lower in binding signal: 18500 fluorescence intensity (a.u.) for the first, 14800 fluorescence intensity (a.u.) for the second.

Compared with “ATGGGAGGTGAGATTGGGATTGGGAAATAAATGAATGGCTCGGAGTCACCTAGTGCAG”, “GAGCAGATGATTAGTGAAGGTGTAACCCCTAACATCGTTACGGAGTCACCTAGTGCAG” is higher in binding signal: 5250 fluorescence intensity (a.u.) for the first, 12900 fluorescence intensity (a.u.) for the second.

Going from “AATAAATTGTGTGGAAATTTAGCTTGCCCAATCAGATTGACGGAGTCACCTAGTGCAG” to “TGCTAATTGGGGATTTTCACATTCATGCTGTGTTAGCAGGCGGAGTCACCTAGTGCAG”, the binding signal rises from 16000 fluorescence intensity (a.u.) to 54700 fluorescence intensity (a.u.).

Going from “AATTCTAATTGGGGAGCATTTAAAGGCTGGGTTTTAGTGGCGGAGTCACCTAGTGCAG” to “AATGTGTTAGCGTTTAATTTGCGATTGGATTTGTTTCAGGCGGAGTCACCTAGTGCAG”, the binding signal falls from 20100 fluorescence intensity (a.u.) to 3560 fluorescence intensity (a.u.).

Going from “AAGTAATTTAGTCAACTCTAAAAGTAACTATGTGTGTGTGCGGAGTCACCTAGTGCAG” to “TTGAATCAATGACTGATCATTGCCCAGACTGCTATTTTCCCGGAGTCACCTAGTGCAG”, the binding signal falls from 17300 fluorescence intensity (a.u.) to 7090 fluorescence intensity (a.u.).

Going from “CAAAACGAAATTGATAGATCTTAATGAGTTGTACAACTTTCGGAGTCACCTAGTGCAG” to “AACTTATTCCAATTATCAAACTCCGCTGCTCAACCAGGCCCGGAGTCACCTAGTGCAG”, the binding signal falls from 20400 fluorescence intensity (a.u.) to 5860 fluorescence intensity (a.u.).

Compared with “TTTTATAATTCGATGACAAATTGAGAGACCTTGGGTGTACCGGAGTCACCTAGTGCAG”, “TCGCTATAATTGACAGCGACCCTACCTTGGGCCACCGGACCGGAGTCACCTAGTGCAG” is higher in binding signal: 13200 fluorescence intensity (a.u.) for the first, 57100 fluorescence intensity (a.u.) for the second.

Compared with “GCTTGATTGCCACACAAATTTTGACAATACGACCCTTTACCGGAGTCACCTAGTGCAG”, “AAGCCTAATTAATCCATCCTTAGCAGATGTGGGTTACCGTCGGAGTCACCTAGTGCAG” is lower in binding signal: 42900 fluorescence intensity (a.u.) for the first, 8630 fluorescence intensity (a.u.) for the second.

First: ATTACTATGATTACTATAATGTACCCTCAAAGCGTGTAGACGGAGTCACCTAGTGCAG
Second: ATAATGTCAAATTTCGTTCCATTGTGAAGAAATTTTGCCACGGAGTCACCTAGTGCAG
The binding signal of the first is higher: 7510 fluorescence intensity (a.u.) for the first, 3410 fluorescence intensity (a.u.) for the second.

Compared with “ATGGAATTGATTAGAAGCCAGCCAGGCAGGGGAGGGTCGTCGGAGTCACCTAGTGCAG”, “GAGGGCAAGGCCCAGGGAAGCATATCTTGATAGTCGATATCGGAGTCACCTAGTGCAG” is higher in binding signal: 33900 fluorescence intensity (a.u.) for the first, 65500 fluorescence intensity (a.u.) for the second.

Going from “CATGATAGATCAGGCAGAGAGCAGATCAGAGCAAGCATGTCGGAGTCACCTAGTGCAG” to “GGTTCCACTATCAATCTTAGACAGTATAAACAGGTCAACACGGAGTCACCTAGTGCAG”, the binding signal falls from 11800 fluorescence intensity (a.u.) to 5380 fluorescence intensity (a.u.).

Going from “GTAATTTATATTGAAATGCAATTACTTCCTCCGTTTCACCCGGAGTCACCTAGTGCAG” to “CGGAATTAATCTGATTATGTGAGTGAATTGGCATTTTGAACGGAGTCACCTAGTGCAG”, the binding signal rises from 21800 fluorescence intensity (a.u.) to 30700 fluorescence intensity (a.u.).

Going from “TCTGATTGCAATCATTCTTGAATTCTGATACATATTGGATCGGAGTCACCTAGTGCAG” to “TATTCTGATTGGAACTTATGAGTCTTGAATTCTTGATTCTCGGAGTCACCTAGTGCAG”, the binding signal falls from 60300 fluorescence intensity (a.u.) to 39000 fluorescence intensity (a.u.).

Going from “GATTAATTTAGAAATTTTGAATTCTATTACATAATGATCACGGAGTCACCTAGTGCAG” to “CTGATTAGTGATTTATTTAATTTGAGGAATCATTTTGGCACGGAGTCACCTAGTGCAG”, the binding signal rises from 20600 fluorescence intensity (a.u.) to 64900 fluorescence intensity (a.u.).

Going from “TTAATTACAAATTGATTTGATCACGTAGATAATTACATCACGGAGTCACCTAGTGCAG” to “AATTGATTTACAATACTTCCTCCGTTTCACAATATAAGTGCGGAGTCACCTAGTGCAG”, the binding signal falls from 62000 fluorescence intensity (a.u.) to 24700 fluorescence intensity (a.u.).

First: TGAGAGTGGCATTTAATTGAATCCTATTATGATGGTGGCACGGAGTCACCTAGTGCAG
Second: ATAATTTGATCAAATTACATGTGATTTTGTGAAATTTACACGGAGTCACCTAGTGCAG
The binding signal of the first is lower: 16100 fluorescence intensity (a.u.) for the first, 39700 fluorescence intensity (a.u.) for the second.

First: AACAATTGATTAGTACAAAATGGTACTTCCTCCGTTTCACCGGAGTCACCTAGTGCAG
Second: AAGGAGAATTTTCTTGATTGAAATTATACATCATATTCATCGGAGTCACCTAGTGCAG
The binding signal of the first is higher: 56600 fluorescence intensity (a.u.) for the first, 29500 fluorescence intensity (a.u.) for the second.

Compared with “CAAAACTGAGTACATTGGATTGGACCATCTAAAAGGAAATCGGAGTCACCTAGTGCAG”, “TTTATCAAATTATCGTTTGTGTACTCTAGCTGGTCCTGGACGGAGTCACCTAGTGCAG” is lower in binding signal: 4580 fluorescence intensity (a.u.) for the first, 3870 fluorescence intensity (a.u.) for the second.

First: TGAAATTATTAGCAGGGTTTTAAATCTTCTGTTATAGCTGCGGAGTCACCTAGTGCAG
Second: GGTAATAGAGAGACCACTAATAAAGATTGTTGTACCTGTGCGGAGTCACCTAGTGCAG
The binding signal of the first is higher: 4040 fluorescence intensity (a.u.) for the first, 3690 fluorescence intensity (a.u.) for the second.

Compared with “CCCTAGACAGATCAGCTTTGGTGTCTTGGTGGTTGTTGTCCGGAGTCACCTAGTGCAG”, “TGTTTAAGTTTGTCCTAATTACCTGTCACATTTTCCGTGCCGGAGTCACCTAGTGCAG” is higher in binding signal: 5440 fluorescence intensity (a.u.) for the first, 8460 fluorescence intensity (a.u.) for the second.

Compared with “GGCAGTGACTAATTAACCTCACGGATGACAGGCGGCGAAACGGAGTCACCTAGTGCAG”, “ATCAGCTGATTACCTCACTGCATCCGTATGATTCGACTTTCGGAGTCACCTAGTGCAG” is lower in binding signal: 10300 fluorescence intensity (a.u.) for the first, 7310 fluorescence intensity (a.u.) for the second.
